Experimental data as given in the supplement of paper PMC12350171.
Counter-ions that a name gives are not always drawn. Unmarked numbers belong to inactive results.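 How the source made its calls: active = AUC significantly below DMSO controls by Student t-fit with adjusted P under 0.01; inactive = not significantly reduced.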

Test system: Haemophilus parainfluenzae
Assay: growth AUC normalised to DMSO control (fraction of control); higher = less growth inhibition, active = hit call of the paper
Conditions: 20 µM
Procedure, shortened: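 Pathogens were passaged twice under anaerobic conditions, then inoculated into pre-reduced mGAM plates at a starting OD578 of 0.01, with compound at 20 μM and 1% DMSO, and sealed with breathable membranes. For Haemophilus parainfluenzae, the medium was supplemented with hemin and NAD. OD578 was read every hour for 24 h in three biological replicates. Growth-curve AUC was calculated by the trapezoidal rule up to the exponential-to-stationary transition and normalised to DMSO controls on the same plate.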

SMILES	growth AUC normalised to DMSO control
C[C@]12CC[C@H]3[C@@H](CCC4=CC(=O)CC[C@@]43C)[C@@H]1CC[C@@H]2C(=O)CO [Deoxycorticosterone]	1.04
CC(C)(C)C(=O)OCOC(=O)[C@@H]1N2C(=O)[C@@H](NC(=O)[C@H](N)c3ccccc3)[C@H]2SC1(C)C [Pivampicillin]	0.942
CN(C(=O)C(Cl)Cl)c1ccc(OC(=O)c2ccco2)cc1 [Diloxanide furoate]	0.954
CN1C(=O)OC(C)(C)C1=O [Trimethadione]	0.975
CC(C(=O)O)c1ccc(-c2ccccc2)c(F)c1 (configuration not stated) [Flurbiprofen]	0.943
CCN[C@H]1C[C@H](C)S(=O)(=O)c2sc(S(N)(=O)=O)cc21 [Dorzolamide hydrochloride]	1.03
CN1CCN(CCCN2c3ccccc3Sc3ccc(S(=O)(=O)N(C)C)cc32)CC1 [Thioproperazine dimesylate]	1.01
COc1nc(C)nc(Cl)c1NC1=NCCN1 [Moxonidine]	1.01
CC1=Nc2ccc(Cl)cc2S(=O)(=O)N1 [Diazoxide]	1.05
NCCc1ccc(O)c(O)c1 [Dopamine hydrochloride]	1.07
CC1(C)O[C@@H]2C[C@H]3[C@@H]4C[C@H](F)C5=CC(=O)C=C[C@]5(C)[C@H]4[C@@H](O)C[C@]3(C)[C@]2(C(=O)CO)O1 [Flunisolide]	0.945
C[C@]12CC[C@@H]3c4ccc(O)cc4CC[C@H]3[C@@H]1CC[C@@H]2O [Estradiol-17 beta]	1
